This is part of a sample that, as a whole, favours compounds with a hit. Of some 83,000 tested, about 20% had one in any assay.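 For each line, cells grew in 96-well plates with the test compound present at a single concentration for 48 hours.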 Active and inactive are the calls of the source. Rule for the calls: active = growth percent below 10; inactive = the rest.
Each compound was assayed on NCI-H322M lung (assay: NCI-60 one-dose screen, 48 h (100 = growth as untreated, 0 = no growth, -100 = all killed)). Details: 10 µM unless noted.

Structure (SMILES) | growth
O=C(Nc1ccccc1)Nc1ncnc2c1ncn2-c1ccc(Cl)cc1 | 79.3% (inactive)
CC(C)c1ccc(C(=O)Nc2nc3ccc(O)c(CN(C)C)c3s2)cc1 | 81.9% (inactive)
Cc1ccc(Nn2c(SCC(=O)Nc3nc(-c4ccccc4)cs3)nc(C)c2C)cc1 | 96% (inactive)
N#CC(C#N)N=Nc1ccc(Br)cc1 | 100% (inactive)
CCN1C(=S)N(c2ccccc2)C2C1NN=c1s/c(=C3\C(=O)N(C(C)C)c4ccccc43)c(=O)n12 (stereo not drawn) | 82.8% (inactive)
CSc1nc2ccccc2cc1/C=[N+](\[O-])c1ccccc1 | 85.7% (inactive)
CN1CCN(c2cc(Nc3cc(C4CC4)[nH]n3)nc(Nc3ccc(CC(=O)NCc4cccc(F)c4)cc3)n2)CC1 | 20.5% (inactive)
C=CCN=c1sc2c(n1NC(=O)c1cc3ccc1CCc1ccc(cc1)CC3)C(=O)c1ccccc1C2=O | 67.8% (inactive)
Cn1cc(-c2csc(-c3cn(C(=O)OC(C)(C)C)c4ccc(Br)cc34)n2)c2ccnc(Cl)c21 | 85.3% (inactive)
CSc1oc(C)nc1[P+](c1ccccc1)(c1ccccc1)c1ccccc1 | 99% (inactive)
C=C1C(=O)O[C@H]2[C@H]1CC/C(Cn1cc(-c3ccccc3)nn1)=C\CC[C@@]1(C)O[C@@H]21 | 89.2% (inactive)
O=S(=O)(c1ccccc1)n1cc2c(c1)-c1nc(Nc3ncccn3)sc1CC2 | 63.6% (inactive)
Cc1[nH]c(C(=O)Nc2ccccc2OC2CCNCC2)c(Cl)c1Cl | 31.3% (inactive)
COc1ccc(-c2cc(-c3ccc(Cl)cc3)c(C#N)c(=O)n2Cc2ccc(C(=O)Nc3ccccc3N)cc2)cc1 | 89.3% (inactive)
O=C(CN1CCCCC1)Nc1nc(-c2cc3ccccc3oc2=O)cs1 | 93.9% (inactive)
Oc1ccc(Cl)cc1/C=N\NC(=S)N/N=C/c1cc(Cl)ccc1O | 34.4% (inactive)
COC12C=C/C(=C(/C(=O)OCc3ccncn3)C(=O)CCCCCCCCC3(OC)C=C/C(=C(/C(=O)OCc4ccncn4)C(=O)CCCCCCCC1)O3)O2 | -76.5% (active)
COc1ccc2c(c1)N(CCO)C1=C(C(=O)OC1)C2c1cccc(F)c1 (stereo not drawn) | 46.5% (inactive)
CC(=O)Oc1ccc(/C(=C(\C)c2ccc(Cl)cc2)c2ccc(OCCN3CCCCC3)cc2)cc1 | 84.7% (inactive)
O=C(N(c1ccccc1)c1ccccc1)n1cc(I)c2nc(Cl)nc(Cl)c21 | 92.6% (inactive)

Structure (SMILES) | growth
N#Cc1nc(-c2ccccc2)oc1S(=O)(=O)N1CCN(c2ccccc2)CC1 | 95.6% (inactive)
Cc1ccc(NC(=O)c2sc3nc(C)c(Br)c(C)c3c2N)cc1 | 51.2% (inactive)
O=C(CN1C(=O)S/C(=C\C(Cl)=C\c2ccccc2)C1=O)NCCc1ccc(O)cc1 | 75.2% (inactive)
O=C(/C=C/c1cn(-c2ccccc2)nc1-c1ccc(Cl)cc1)c1ccc(F)cc1 | 77.2% (inactive)
CCOC(=O)c1c(NC(=O)c2cccc(C(F)(F)F)c2)sc2c(CN(C)C)c(O)ccc12 | 70.9% (inactive)
N#Cc1c(-c2ccccc2)cc(-c2ccc(Nc3nc(Nc4ccc(Cl)cc4)nc(Nc4ccc(Cl)cc4)n3)cc2)nc1N | 87% (inactive)
O=C(/C=C/c1cccs1)Nc1ncc(Cc2ccccc2F)s1 | 37.9% (inactive)
O=S(=O)(Nc1cc(Cl)ccc1Cl)c1ccc(-c2cnc(C3CC3)o2)cc1 | 59.4% (inactive)
CCOC(=O)c1ccc2c(c1)nc(-c1ccccc1)n2C1CCCCC1 | 83.1% (inactive)
CC(=O)N1N=C(c2ccc(C(F)(F)F)c(F)c2)CC1c1[nH]c(C)c(C(=O)NCC(F)(F)F)c1C (stereo not drawn) | 74.6% (inactive)
O=C(CN1C(=O)S/C(=C\c2ccccc2)C1=O)Nc1ncc(Cc2ccccc2Cl)s1 | 95.9% (inactive)
COc1cc(OCc2cccc(Br)c2C)cc(OC)c1C=O | 92.6% (inactive)
COc1cc(NS(=O)(=O)c2ccc(-c3cnc(C4CC4)o3)cc2)ccc1F | 49.5% (inactive)
COC1=CC(c2ccc[nH]2)=N/C1=C\c1[nH]c(C)c(CC(=O)OCc2ccccc2)c1CCC(=O)OCc1ccccc1 | 34.7% (inactive)
Clc1cccc(Nc2ncnc3ccc(-c4cnc5[nH]ccc5c4)cc23)c1 | 18.7% (inactive)
COc1cc2ncnc(Nc3ccc(F)c(Cl)c3)c2cc1OCC(=O)N1CCN(c2ccccc2)CC1 | 34% (inactive)
O=C1Nc2ccccc2/C1=C/c1nc2ccccc2c(=O)[nH]1 | 101% (inactive)
CNc1nnc2n(-c3ccccc3)c(=O)c3cnn(-c4ccccc4)c3n12 | 100% (inactive)
C=C1C(=O)O[C@H]2[C@H]1CC/C(COC(=O)c1cc3ccccc3s1)=C\CC[C@@]1(C)O[C@@H]21 | -25.8% (active)

These compounds were tested on HOP-62 NSCLC in the same assay as above. Details: 10 µM unless noted.

Structure (SMILES) | growth
O=C(Nc1ccccc1)Nc1ncnc2c1ncn2-c1ccc(Cl)cc1 | 75.4% (inactive)
CC(C)c1ccc(C(=O)Nc2nc3ccc(O)c(CN(C)C)c3s2)cc1 | 93.4% (inactive)
Cc1ccc(Nn2c(SCC(=O)Nc3nc(-c4ccccc4)cs3)nc(C)c2C)cc1 | 73.1% (inactive)
N#CC(C#N)N=Nc1ccc(Br)cc1 | 80.1% (inactive)
CCN1C(=S)N(c2ccccc2)C2C1NN=c1s/c(=C3\C(=O)N(C(C)C)c4ccccc43)c(=O)n12 (stereo not drawn) | 73.4% (inactive)
CSc1nc2ccccc2cc1/C=[N+](\[O-])c1ccccc1 | 67.9% (inactive)
CN1CCN(c2cc(Nc3cc(C4CC4)[nH]n3)nc(Nc3ccc(CC(=O)NCc4cccc(F)c4)cc3)n2)CC1 | 8.32% (active)
C=CCN=c1sc2c(n1NC(=O)c1cc3ccc1CCc1ccc(cc1)CC3)C(=O)c1ccccc1C2=O | 19.5% (inactive)
Cn1cc(-c2csc(-c3cn(C(=O)OC(C)(C)C)c4ccc(Br)cc34)n2)c2ccnc(Cl)c21 | 68.5% (inactive)
CSc1oc(C)nc1[P+](c1ccccc1)(c1ccccc1)c1ccccc1 | 87.6% (inactive)
C=C1C(=O)O[C@H]2[C@H]1CC/C(Cn1cc(-c3ccccc3)nn1)=C\CC[C@@]1(C)O[C@@H]21 | 79.3% (inactive)
O=S(=O)(c1ccccc1)n1cc2c(c1)-c1nc(Nc3ncccn3)sc1CC2 | 22.1% (inactive)
Cc1[nH]c(C(=O)Nc2ccccc2OC2CCNCC2)c(Cl)c1Cl | 11.4% (inactive)
COc1ccc(-c2cc(-c3ccc(Cl)cc3)c(C#N)c(=O)n2Cc2ccc(C(=O)Nc3ccccc3N)cc2)cc1 | 71.6% (inactive)
O=C(CN1CCCCC1)Nc1nc(-c2cc3ccccc3oc2=O)cs1 | 96.2% (inactive)
Oc1ccc(Cl)cc1/C=N\NC(=S)N/N=C/c1cc(Cl)ccc1O | 51.2% (inactive)
COC12C=C/C(=C(/C(=O)OCc3ccncn3)C(=O)CCCCCCCCC3(OC)C=C/C(=C(/C(=O)OCc4ccncn4)C(=O)CCCCCCCC1)O3)O2 | 23% (inactive)
COc1ccc2c(c1)N(CCO)C1=C(C(=O)OC1)C2c1cccc(F)c1 (stereo not drawn) | 36.9% (inactive)
CC(=O)Oc1ccc(/C(=C(\C)c2ccc(Cl)cc2)c2ccc(OCCN3CCCCC3)cc2)cc1 | 52.8% (inactive)
O=C(N(c1ccccc1)c1ccccc1)n1cc(I)c2nc(Cl)nc(Cl)c21 | 43.9% (inactive)

Structure (SMILES) | growth
N#Cc1nc(-c2ccccc2)oc1S(=O)(=O)N1CCN(c2ccccc2)CC1 | 104% (inactive)
Cc1ccc(NC(=O)c2sc3nc(C)c(Br)c(C)c3c2N)cc1 | 34.9% (inactive)
O=C(CN1C(=O)S/C(=C\C(Cl)=C\c2ccccc2)C1=O)NCCc1ccc(O)cc1 | 43% (inactive)
O=C(/C=C/c1cn(-c2ccccc2)nc1-c1ccc(Cl)cc1)c1ccc(F)cc1 | 102% (inactive)
CCOC(=O)c1c(NC(=O)c2cccc(C(F)(F)F)c2)sc2c(CN(C)C)c(O)ccc12 | 96.7% (inactive)
N#Cc1c(-c2ccccc2)cc(-c2ccc(Nc3nc(Nc4ccc(Cl)cc4)nc(Nc4ccc(Cl)cc4)n3)cc2)nc1N | 99% (inactive)
O=C(/C=C/c1cccs1)Nc1ncc(Cc2ccccc2F)s1 | 22.4% (inactive)
O=S(=O)(Nc1cc(Cl)ccc1Cl)c1ccc(-c2cnc(C3CC3)o2)cc1 | 39.8% (inactive)
CCOC(=O)c1ccc2c(c1)nc(-c1ccccc1)n2C1CCCCC1 | 65% (inactive)
CC(=O)N1N=C(c2ccc(C(F)(F)F)c(F)c2)CC1c1[nH]c(C)c(C(=O)NCC(F)(F)F)c1C (stereo not drawn) | 64.9% (inactive)
O=C(CN1C(=O)S/C(=C\c2ccccc2)C1=O)Nc1ncc(Cc2ccccc2Cl)s1 | 103% (inactive)
COc1cc(OCc2cccc(Br)c2C)cc(OC)c1C=O | 93.5% (inactive)
COc1cc(NS(=O)(=O)c2ccc(-c3cnc(C4CC4)o3)cc2)ccc1F | 41.8% (inactive)
COC1=CC(c2ccc[nH]2)=N/C1=C\c1[nH]c(C)c(CC(=O)OCc2ccccc2)c1CCC(=O)OCc1ccccc1 | -22.2% (active)
Clc1cccc(Nc2ncnc3ccc(-c4cnc5[nH]ccc5c4)cc23)c1 | 86.9% (inactive)
COc1cc2ncnc(Nc3ccc(F)c(Cl)c3)c2cc1OCC(=O)N1CCN(c2ccccc2)CC1 | 103% (inactive)
O=C1Nc2ccccc2/C1=C/c1nc2ccccc2c(=O)[nH]1 | 76.3% (inactive)
CNc1nnc2n(-c3ccccc3)c(=O)c3cnn(-c4ccccc4)c3n12 | 64.7% (inactive)
C=C1C(=O)O[C@H]2[C@H]1CC/C(COC(=O)c1cc3ccccc3s1)=C\CC[C@@]1(C)O[C@@H]21 | -61.6% (active)
